The results in this text go back to PubChem BioAssay (EPA / NIEHS).

Results filed as inconclusive are left out. Calls of active or inactive are those of the source. How the source made its calls: active means hit-call score of the fitted dose curve at least 0.9, where 1 is the maximum; inconclusive means response in the unintended direction; inactive means score below 0.9.

Assay [1] deals with human Acetylcholinesterase (AChE), ACHE (gene 43) (UniProt P22303). In words: NVS_ENZ_hAChE: NovaScreen (NVS) Enzymatic Assay for human Acetylcholinesterase (AChE) (AID 2283129). The procedure, abridged:
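Cell-free colorimetric enzyme-activity assay; compounds read 0.33 hour after dosing, loss of signal vs DMSO baseline. Primary screen in duplicate at 25 uM single concentration, with active compounds retested in concentration series.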

Assay [2] concerns the target Norway rat Vesicular Monoamine Transporter (VMAT2), neurotransmitter transporter, Slc18a2 (gene 25549) (UniProt Q01827). The experiment in a line: NVS_TR_rVMAT2: NovaScreen (NVS) Transporter Assay for Norway rat Vesicular Monoamine Transporter (VMAT2), neurotransmitter transporter (AID 2283376).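 Further: actives lower the bound radioligand signal below the DMSO level.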 The procedure, abridged:
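Tissue: rat forebrain extract. Format: competitive radioligand binding, cell-free. Timepoint: 1 h. Readout: filter radiodetection/scintillation. Screen: 25 uM in duplicate, then concentration series for actives. Baseline: DMSO.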

Assay [3] addresses human Fibroblast Growth Factor Receptor 1 (FGFR1), FGFR1 (gene 2260) (UniProt P11362). The experiment in a line: NVS_ENZ_hFGFR1: NovaScreen (NVS) Enzymatic Assay for human Fibroblast Growth Factor Receptor 1 (FGFR1) (AID 2283159). The procedure, abridged:
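Cell-free recombinant kinase with fluorescent substrate, product separated by electrophoretic mobility shift; read 1 hour after dosing, loss of signal relative to DMSO. Initial screen in duplicate at 25 uM, actives followed in concentration series.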

In assay [4] the test system is rat Monoamine Oxidase, MAO-A, Peripheral (MAOAP), gene 29253. In words: NVS_ENZ_rMAOAP: NovaScreen (NVS) Enzymatic Assay for rat Monoamine Oxidase, MAO-A, Peripheral (MAOAP) (AID 2283237). The procedure, abridged: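 Rat liver mitochondrial membranes served as the MAO-A source, with enzyme activity measured by radiometric scintillation counting 1.17 hours after dosing. Loss of signal was fitted against DMSO; primary screen used 25 uM in duplicate, follow-up used concentration series.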

In assay [5] the target is rat Monoamine Oxidase, MAO-B, Central (MAOBC), Maob (gene 25750) (UniProt P19643). The experiment in a line: NVS_ENZ_rMAOBC: NovaScreen (NVS) Enzymatic Assay for rat Monoamine Oxidase, MAO-B, Central (MAOBC) (AID 2283238). The procedure, abridged: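 Compounds were first tested in duplicate at 25 uM against MAO-B from rat brain tissue; those passing the inhibition threshold were retested in concentration series up to 50 uM. Radiodetection by scintillation counting at 1.17 h, analysed against DMSO baseline.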

The target of assay [6] is human AMP-activated Protein Kinase, alpha 1 (AMPKa1), PRKAA1 (gene 5562) (UniProt Q13131). The experiment in a line: NVS_ENZ_hAMPKa1: NovaScreen (NVS) Enzymatic Assay for human AMP-activated Protein Kinase, alpha 1 (AMPKa1) (AID 2283130). The procedure, abridged: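 Recombinant human AMPKα1 activity was measured cell-free by fluorescent substrate conversion with electrophoretic mobility-shift separation, 1 h after dosing. Duplicate single-point screening was at 25 uM; actives (≥30% inhibition) were retested in concentration-response up to 50 uM.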

Assay [7] deals with rat Monoamine Oxidase, MAO-A, Central (MAOAC), gene 29253. In words: NVS_ENZ_rMAOAC: NovaScreen (NVS) Enzymatic Assay for rat Monoamine Oxidase, MAO-A, Central (MAOAC) (AID 2283243).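 Further: potency refers to inhibition seen as signal drop below DMSO baseline.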 The procedure, abridged: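 Steps: rat brain protein extract dosed with test chemical (25 uM, duplicate, primary); incubated 1.5 h; radiolabelled product separated from substrate and counted. Signal loss versus DMSO scored as inhibition.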

For assay [8], the target named is human Caspase 2 (CASP2), CASP2 (gene 835) (UniProt P42575). In words: NVS_ENZ_hCASP2: NovaScreen (NVS) Enzymatic Assay for human Caspase 2 (CASP2) (AID 2283135). The procedure, abridged: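 E. coli-expressed enzyme in a cell-free protease assay, fluorescence read 1 h after dosing. Compounds at 25 uM in duplicate, with concentration-response up to 50 uM for hits; loss of signal against DMSO baseline.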

For assay [9], the target named is human Matrix Metalloproteinase-1 (MMP1), MMP1 (gene 4312) (UniProt P03956). The experiment in a line: NVS_ENZ_hMMP1: NovaScreen (NVS) Enzymatic Assay for human Matrix Metalloproteinase-1 (MMP1) (AID 2283181). The procedure, abridged:
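Human MMP1 enzyme activity measured by fluorescence 1 h after dosing, cell-free, with a specific substrate. Screened in duplicate at 25 uM; hits (e.g. 30% inhibition) run in concentration-response up to 50 uM; loss of signal versus DMSO.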

For assay [10], the target named is human Aurora Kinase A - serine/threonine-protein Kinase 6 (AurA), AURKA (gene 6790) (UniProt O14965). In words: NVS_ENZ_hAurA: NovaScreen (NVS) Enzymatic Assay for human Aurora Kinase A - serine/threonine-protein Kinase 6 (AurA) (AID 2283142). The procedure, abridged: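 Cell-free enzymatic assay with human Aurora A, 1 hour after dosing. Fluorescent substrate turnover detected after electrophoretic mobility shift separation of substrate and product. Screened at 25 uM, actives retested in concentration-response up to 50 uM.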

Assay [11] addresses human Ephrin type-A Receptor 2 (EphA2), EPHA2 (gene 1969) (UniProt P29317). In words: NVS_ENZ_hEphA2: NovaScreen (NVS) Enzymatic Assay for human Ephrin type-A Receptor 2 (EphA2) (AID 2283155). The procedure, abridged: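 Cell-free recombinant EphA2 kinase with specific substrate, 1 h, fluorescence with electrophoretic mobility-shift separation of substrate and product. Primary screen at 25 uM in duplicate; hits retested in singleton concentration-response up to 50 uM, referenced to DMSO.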

The target in assay [12] is human MET Proto-Oncogene, Receptor Tyrosine Kinase (MET), MET (gene 4233) (UniProt P08581). In words: NVS_ENZ_hMet: NovaScreen (NVS) Enzymatic Assay for human MET Proto-Oncogene, Receptor Tyrosine Kinase (MET) (AID 2283180). The procedure, abridged: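 Cell-free MET kinase assay using recombinant protein and fluorescent substrate, with mobility-shift separation; read 1 h after dosing. Primary duplicate at 25 uM; actives in singleton concentration-response to 50 uM maximum. Signal loss versus DMSO.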

Assay [13] concerns the target human Ephrin type-B Receptor 2 (EphB2), EPHB2 (gene 2048) (UniProt P29323). In words: NVS_ENZ_hEphB2: NovaScreen (NVS) Enzymatic Assay for human Ephrin type-B Receptor 2 (EphB2) (AID 2283156). The procedure, abridged:
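Recombinant kinase with fluorescent substrate, product separated by electrophoretic mobility shift, read 1 h after dosing. Duplicate 25 uM screen, then singleton concentration-response to 50 uM max; loss of signal versus DMSO.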

In assay [14] the target is Protein deacetylase HDAC6 (Homo sapiens) (UniProt Q9UBN7). In words: NVS_ENZ_hHDAC6: NovaScreen (NVS) Enzymatic Assay for human Histone Deacetylase 6 (HDAC6) (AID 2283164). The procedure, abridged: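 Recombinant human HDAC6 with fluorescent substrate, 1 h; product separated from substrate by electrophoretic mobility shift. Primary screen in duplicate at 25 uM; actives retested singly in concentration-response up to 50 uM, fitted relative to DMSO.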

The target in assay [15] is human IkappaB Kinase alpha (IKKa), CHUK (gene 1147) (UniProt O15111). In words: NVS_ENZ_hIKKa: NovaScreen (NVS) Enzymatic Assay for human IkappaB Kinase alpha (IKKa) (AID 2283167). The procedure, abridged: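 Cell-free recombinant human IKKa with fluorescent substrate, product separated by electrophoretic mobility shift; read 1 hour after dosing. Primary screen duplicate at 25 uM, actives then concentration-response up to 50 uM; loss of signal relative to DMSO.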

The target in assay [16] is rat Monoamine Oxidase, MAO-B, Peripheral (MAOBP), Maob (gene 25750) (UniProt P19643). In words: NVS_ENZ_rMAOBP: NovaScreen (NVS) Enzymatic Assay for rat Monoamine Oxidase, MAO-B, Peripheral (MAOBP) (AID 2283242).
rat Monoamine Oxidase, MAO-B, Peripheral (MAOBP), Maob (gene 25750), sequence (P19643 whole entry, looked up): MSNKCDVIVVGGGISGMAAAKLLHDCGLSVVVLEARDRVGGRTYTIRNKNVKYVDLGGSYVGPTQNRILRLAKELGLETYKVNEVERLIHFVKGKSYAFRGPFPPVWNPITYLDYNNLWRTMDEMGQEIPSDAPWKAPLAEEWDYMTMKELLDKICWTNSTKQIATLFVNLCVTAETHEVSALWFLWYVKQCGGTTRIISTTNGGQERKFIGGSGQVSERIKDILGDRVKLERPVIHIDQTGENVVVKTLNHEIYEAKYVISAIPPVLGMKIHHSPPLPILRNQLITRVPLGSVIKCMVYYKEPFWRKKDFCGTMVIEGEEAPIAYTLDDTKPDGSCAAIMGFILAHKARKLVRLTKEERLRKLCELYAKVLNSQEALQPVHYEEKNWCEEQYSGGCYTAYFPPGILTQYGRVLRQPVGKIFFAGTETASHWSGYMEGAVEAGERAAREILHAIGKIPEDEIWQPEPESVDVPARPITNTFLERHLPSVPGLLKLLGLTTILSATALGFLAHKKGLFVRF

human AMP-activated Protein Kinase, alpha 1 (AMPKa1), PRKAA1 (gene 5562), sequence (Q13131 whole entry, looked up): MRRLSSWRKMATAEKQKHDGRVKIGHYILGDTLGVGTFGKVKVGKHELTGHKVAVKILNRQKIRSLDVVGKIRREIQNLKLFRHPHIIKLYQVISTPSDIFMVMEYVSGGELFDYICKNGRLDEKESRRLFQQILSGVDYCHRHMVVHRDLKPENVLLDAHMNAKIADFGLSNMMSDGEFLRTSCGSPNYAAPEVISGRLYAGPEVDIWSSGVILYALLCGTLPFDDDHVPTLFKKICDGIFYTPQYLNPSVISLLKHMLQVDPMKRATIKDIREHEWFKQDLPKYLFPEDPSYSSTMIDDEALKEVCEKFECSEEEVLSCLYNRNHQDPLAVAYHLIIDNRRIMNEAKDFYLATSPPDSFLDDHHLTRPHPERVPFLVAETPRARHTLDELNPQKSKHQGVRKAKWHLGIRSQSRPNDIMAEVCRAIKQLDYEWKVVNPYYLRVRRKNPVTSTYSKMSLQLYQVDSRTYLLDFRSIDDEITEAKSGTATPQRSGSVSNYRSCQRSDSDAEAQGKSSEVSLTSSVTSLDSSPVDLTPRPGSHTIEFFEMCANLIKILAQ
human Acetylcholinesterase (AChE), ACHE (gene 43), sequence (P22303 whole entry, looked up): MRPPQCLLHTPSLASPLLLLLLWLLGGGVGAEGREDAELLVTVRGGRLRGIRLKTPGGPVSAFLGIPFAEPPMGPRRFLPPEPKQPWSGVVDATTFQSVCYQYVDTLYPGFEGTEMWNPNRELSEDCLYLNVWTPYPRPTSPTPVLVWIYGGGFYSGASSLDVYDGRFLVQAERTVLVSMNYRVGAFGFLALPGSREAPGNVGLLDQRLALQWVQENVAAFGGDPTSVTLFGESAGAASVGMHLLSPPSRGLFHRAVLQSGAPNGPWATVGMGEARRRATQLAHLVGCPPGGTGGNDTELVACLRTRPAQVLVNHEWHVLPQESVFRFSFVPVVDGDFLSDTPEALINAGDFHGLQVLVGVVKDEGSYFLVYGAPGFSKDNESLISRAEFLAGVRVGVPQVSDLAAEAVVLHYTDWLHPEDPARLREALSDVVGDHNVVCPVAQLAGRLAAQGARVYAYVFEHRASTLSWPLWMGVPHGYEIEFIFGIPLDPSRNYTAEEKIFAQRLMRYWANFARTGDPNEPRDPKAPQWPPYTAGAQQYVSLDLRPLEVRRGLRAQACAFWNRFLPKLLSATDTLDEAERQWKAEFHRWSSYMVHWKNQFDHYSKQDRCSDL
human Fibroblast Growth Factor Receptor 1 (FGFR1), FGFR1 (gene 2260), sequence (P11362 whole entry, looked up): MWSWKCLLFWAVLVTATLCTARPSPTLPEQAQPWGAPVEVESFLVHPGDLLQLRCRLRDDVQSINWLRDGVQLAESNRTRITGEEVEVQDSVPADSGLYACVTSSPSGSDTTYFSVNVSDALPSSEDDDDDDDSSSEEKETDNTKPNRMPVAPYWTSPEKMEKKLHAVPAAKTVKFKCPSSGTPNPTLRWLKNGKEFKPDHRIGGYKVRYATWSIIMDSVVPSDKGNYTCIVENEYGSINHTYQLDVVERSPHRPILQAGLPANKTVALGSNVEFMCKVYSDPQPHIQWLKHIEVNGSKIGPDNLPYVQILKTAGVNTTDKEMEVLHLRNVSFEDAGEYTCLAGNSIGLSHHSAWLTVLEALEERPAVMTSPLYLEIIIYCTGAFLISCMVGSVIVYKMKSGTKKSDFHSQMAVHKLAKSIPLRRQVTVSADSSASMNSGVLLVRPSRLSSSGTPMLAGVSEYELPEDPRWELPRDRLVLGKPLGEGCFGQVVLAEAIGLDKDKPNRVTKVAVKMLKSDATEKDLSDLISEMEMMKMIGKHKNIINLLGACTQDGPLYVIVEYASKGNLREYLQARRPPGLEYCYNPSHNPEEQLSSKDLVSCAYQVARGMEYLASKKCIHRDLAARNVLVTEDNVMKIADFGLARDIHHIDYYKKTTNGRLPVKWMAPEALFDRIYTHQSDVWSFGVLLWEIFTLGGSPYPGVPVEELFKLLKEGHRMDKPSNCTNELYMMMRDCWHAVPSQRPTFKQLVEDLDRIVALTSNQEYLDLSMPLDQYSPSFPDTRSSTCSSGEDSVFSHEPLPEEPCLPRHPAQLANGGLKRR
rat Monoamine Oxidase, MAO-B, Central (MAOBC), Maob (gene 25750), sequence (P19643 whole entry, looked up): as the sequence (P19643 whole entry, looked up) above
human Aurora Kinase A - serine/threonine-protein Kinase 6 (AurA), AURKA (gene 6790), sequence (O14965 whole entry, looked up): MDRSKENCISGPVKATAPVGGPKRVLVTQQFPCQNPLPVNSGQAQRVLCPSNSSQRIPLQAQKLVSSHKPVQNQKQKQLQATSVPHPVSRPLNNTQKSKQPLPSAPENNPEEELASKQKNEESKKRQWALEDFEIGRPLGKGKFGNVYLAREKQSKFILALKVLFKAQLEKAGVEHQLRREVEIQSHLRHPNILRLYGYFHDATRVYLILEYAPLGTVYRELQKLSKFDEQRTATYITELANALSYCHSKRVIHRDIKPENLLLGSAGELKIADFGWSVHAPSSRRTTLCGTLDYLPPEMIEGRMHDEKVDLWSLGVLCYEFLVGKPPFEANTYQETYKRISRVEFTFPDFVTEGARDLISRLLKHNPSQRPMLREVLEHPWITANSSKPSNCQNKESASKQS
Norway rat Vesicular Monoamine Transporter (VMAT2), neurotransmitter transporter, Slc18a2 (gene 25549), sequence (Q01827 whole entry, looked up): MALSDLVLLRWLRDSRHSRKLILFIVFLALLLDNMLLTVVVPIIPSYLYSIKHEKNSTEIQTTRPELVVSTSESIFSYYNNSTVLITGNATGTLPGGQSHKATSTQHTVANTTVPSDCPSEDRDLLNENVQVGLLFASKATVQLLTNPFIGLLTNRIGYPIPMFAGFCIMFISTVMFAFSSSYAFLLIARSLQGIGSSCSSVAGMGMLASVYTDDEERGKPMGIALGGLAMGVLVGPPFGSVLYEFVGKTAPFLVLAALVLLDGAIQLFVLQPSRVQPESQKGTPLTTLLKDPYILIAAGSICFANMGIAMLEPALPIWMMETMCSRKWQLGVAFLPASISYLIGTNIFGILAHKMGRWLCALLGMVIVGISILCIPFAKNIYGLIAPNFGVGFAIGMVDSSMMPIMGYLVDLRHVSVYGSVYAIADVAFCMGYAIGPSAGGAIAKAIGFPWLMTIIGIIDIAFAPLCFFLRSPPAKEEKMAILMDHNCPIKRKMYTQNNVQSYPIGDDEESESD
human MET Proto-Oncogene, Receptor Tyrosine Kinase (MET), MET (gene 4233), sequence (P08581 whole entry, looked up): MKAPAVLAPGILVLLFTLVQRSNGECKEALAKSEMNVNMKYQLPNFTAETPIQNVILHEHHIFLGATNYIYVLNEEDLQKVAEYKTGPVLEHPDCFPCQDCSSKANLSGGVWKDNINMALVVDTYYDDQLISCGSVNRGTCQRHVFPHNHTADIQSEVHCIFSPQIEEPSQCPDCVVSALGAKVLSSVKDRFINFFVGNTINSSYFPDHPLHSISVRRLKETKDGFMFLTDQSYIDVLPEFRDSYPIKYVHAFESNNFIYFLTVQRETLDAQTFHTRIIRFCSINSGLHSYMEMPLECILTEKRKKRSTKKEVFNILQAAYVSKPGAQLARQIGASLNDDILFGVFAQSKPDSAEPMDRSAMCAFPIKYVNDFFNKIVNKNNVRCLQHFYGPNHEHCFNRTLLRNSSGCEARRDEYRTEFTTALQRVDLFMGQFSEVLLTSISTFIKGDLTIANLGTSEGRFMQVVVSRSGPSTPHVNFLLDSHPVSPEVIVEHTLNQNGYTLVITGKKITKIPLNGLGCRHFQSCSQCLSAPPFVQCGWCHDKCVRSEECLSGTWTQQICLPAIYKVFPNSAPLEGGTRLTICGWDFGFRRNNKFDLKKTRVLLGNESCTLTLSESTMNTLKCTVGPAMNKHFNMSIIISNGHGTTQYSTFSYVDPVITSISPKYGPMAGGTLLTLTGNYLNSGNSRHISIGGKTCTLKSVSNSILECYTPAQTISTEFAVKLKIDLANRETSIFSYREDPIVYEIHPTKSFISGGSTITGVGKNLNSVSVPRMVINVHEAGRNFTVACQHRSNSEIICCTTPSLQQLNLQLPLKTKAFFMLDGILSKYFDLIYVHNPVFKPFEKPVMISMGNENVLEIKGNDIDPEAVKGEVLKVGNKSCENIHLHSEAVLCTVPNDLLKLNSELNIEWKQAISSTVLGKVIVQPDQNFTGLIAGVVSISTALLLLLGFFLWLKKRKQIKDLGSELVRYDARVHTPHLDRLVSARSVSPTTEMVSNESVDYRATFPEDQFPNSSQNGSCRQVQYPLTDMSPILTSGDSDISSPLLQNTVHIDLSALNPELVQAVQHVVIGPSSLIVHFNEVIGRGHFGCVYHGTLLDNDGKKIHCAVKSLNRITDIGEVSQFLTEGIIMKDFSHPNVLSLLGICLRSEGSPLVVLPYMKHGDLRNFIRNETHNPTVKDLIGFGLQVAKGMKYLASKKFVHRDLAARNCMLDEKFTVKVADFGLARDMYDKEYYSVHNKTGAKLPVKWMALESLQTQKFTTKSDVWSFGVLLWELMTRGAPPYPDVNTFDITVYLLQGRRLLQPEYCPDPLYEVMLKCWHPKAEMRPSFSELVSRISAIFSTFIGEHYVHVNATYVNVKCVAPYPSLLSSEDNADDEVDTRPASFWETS

`COCCOc1cc2cc(C(=O)NC3CCN(C(C)C)CC3)n(CC(=O)Nc3ccc(Cl)cn3)c2cn1`: the AC50 in assay [1] is 29 µM (active). Further, the outcome in assay [2] was inactive.

For `N=C(N)c1ccc(OCCCCCOc2ccc(C(=N)N)cc2)cc1`, the AC50 in [1] was 19.3 µM (active); in [4], 0.504 µM (active); in [5], 0.0798 µM (active); in [2] it was 5.98 µM (active). Also, the outcome in [3] was inactive.

As to `C/C=C/C=C/C(=O)O`, the result in [6] was inactive.

With `Clc1cc(Cl)c2c(c1)N=C1CCCCCN1C2`, the concentration at half-maximal activity (AC50) in [1] was 0.351 µM (active); in assay [4], 4.96 µM (active); in assay [7], 8.08 µM (active). In assay [3], the call was inactive.

With `COc1cccc(-c2ccc(/C=C\CN3CCCCCC3)cc2Cl)c1`, the results for the concentration at half-maximal activity (AC50) in assay [1], in assay [6] and in assay [5] were 22.6 µM (active), 34.6 µM (active) and 27.7 µM (active), respectively.

Regarding `O=C1c2c(O)cccc2Cc2cccc(O)c21`, the AC50 in assay [1] was 0.484 µM (active); in assay [8] it was 1.03 µM (active); in [9] it was 15.7 µM (active).

Turning to `CC1=C(/C=C/C(C)=C/C=C/C(C)=C/CO)C(C)(C)CCC1`, the compound was called inactive in assay [6], in [10], in assay [11] and in [3].

Regarding `CC(C)CC(C)(O)C#CC(C)(O)CC(C)C` (stereo unspecified), the compound was classed as inactive in [6].

Take `CCc1nc(N)nc(N)c1-c1ccc(Cl)cc1`: the call in assay [1] and in [12] was inactive.

As for `NCc1cccc(C2CCN(C(=O)c3ccc(C#Cc4ccccc4F)o3)CC2)c1`, the AC50 in [1] is 25 µM (active); in [4], 3.57 µM (active); in [5], 11.2 µM (active); in assay [7], 1.72 µM (active).

As to `CCCCCCCC/C=C\CCCCCCCC(=O)OC[C@@H](O)[C@H]1OC[C@H](O)[C@H]1O`, the result in [6], in assay [10], in [3], in assay [14], in [15] and in [16] was inactive. Further, the AC50 in assay [13] was 6.52 µM (active).
